# Compound activity (PubChem)
# IL1B cytotox – HUVEC cytotoxicity counter-screen, IL-1B stimulated. cell count reduction, % at 2 µM. AID 845. HUVEC cell count loss, Hoechst imaging. actives 0.41% (n = 94,000);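 active means cell count reduction more than 3 SD above the screen-wide mean, cut at about 70% in these data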;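 further: normalized per plate to untreated control cells as the no-loss baseline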
# Insulin prom inh – TRM-6 insulin promoter activity inhibition | TRM-6 cells (human fetal islet line), insulin promoter-eGFP reporter, imaging; reporter expression induced with tamoxifen | inhibition, % at 2 µM | actives 0.9% (n = 130,000) | AID 1273;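 active means inhibition above the mean plus 3 SD, with well images judged a real hit on visual review, cut at about 60% in these data, passing the limit was not always enough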
# IL1B NFkB pot – enhances IL-1B driven NFkB nuclear translocation; activation, % at 2 µM; actives 0.3% (n = 94,000); HUVEC IL-1B NFkB p65 nuclear translocation imaging;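 active means activation above 40%, about the mean plus 3 SD, also judged a hit on visual image review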;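 further: percent activation is computed from the nuclear over cytoplasmic p65 intensity ratio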
# NFkB transloc inh – blocks IL-1B driven NFkB nuclear translocation in HUVEC cells. actives 0.43% (n = 94,000). HUVEC IL-1B NFkB p65 nuclear translocation imaging. inhibition, % at 2 µM;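 active means inhibition above about 30% together with a positive call from visual inspection of the well image, limit read from the data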;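 further: nuclear over cytoplasmic p65 intensity ratio measured by imaging; 0% = IL-1B stimulated DMSO wells and 100% = unstimulated DMSO wells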
# * = called active by the depositor; x = not tested or not shown. Only some compounds are listed: those with a hit (about 1.3% of all), similar ones and a draw of the others.
SMILES,IL1B cytotox,Insulin prom inh,IL1B NFkB pot,NFkB transloc inh
CCCN(Cc1cc2cc(C)ccc2[nH]c1=O)C(=O)c1cccc(OC)c1,-17.7,-196.8,-1.7,1.7
CC(=O)N1CCc2cc(S(=O)(=O)CCC(=O)NCc3ccco3)ccc21,x,-45.5,x,x
CC1=NNC(=O)/C1=C\c1cn(-c2ccccc2)nc1-c1ccc(Cl)cc1,25.0,26.7,-70.6,70.6*
CCc1ccc(C(=O)/C=C/c2ccc([N+](=O)[O-])o2)cc1,-18.2,-160.0,-44.2,44.2*
Cc1nc(Nc2ccc3c(c2)OCCO3)c2oc3ccccc3c2n1,4.6,66.7,87.1*,-87.1
CC1=C(C(N)=O)C(c2ccccn2)n2nc(-c3ccccc3Cl)nc2N1 (stereo unspecified),-5.5,x,-35.5,35.5*
CC(C)(C)c1ccc(CN2C3=NCCCN3c3ccccc32)cc1,75.4*,-61.5,-21.3,21.3
COC(=O)C(CO)NC(=O)C(C)NC(=O)CNC(=O)OCc1ccccc1 (stereo unspecified),x,46.7,x,x
CCOC(=O)CCS(=O)(=O)c1nc(-c2ccccc2)cc(C(F)(F)F)n1,31.6,56.2,-14.6,14.6
C=CCNC(=S)NNC(=O)c1cccn(Cc2ccc(Cl)cc2)c1=O,83.8*,0.0,3.9,-3.9
O=C(O)/C=C/C(=O)Nc1ccc(NC(=O)c2ccccc2)c(Cl)c1,x,-8.3,x,x
O=C(Cn1cnc2ccccc2c1=O)Nc1cccc(-c2nnc3n2CCCCC3)c1,-2.9,33.3,-6.2,6.3
O=C(CSc1ccc2ccccc2c1)Nn1cnnc1,7.1,-42.3,49.7*,-49.7
CCOC(=O)c1c(NC(=O)CSC2=NN3CCCC(=O)N=C3S2)sc2c1CCCCC2,x,-21.9,x,x
Cc1cc(C(=O)Oc2cccnc2)ccc1[N+](=O)[O-],x,83.3*,x,x
S=C(NCC1CCCO1)NC1CC1 (stereo unspecified),x,-25.0,x,x
N#C/C(=C/c1ccc(N2CCCCCC2)o1)c1ccc(F)cc1,21.9,-44.7,-44.2,44.2*
CCc1c(C)nc(/N=C(/NC(=O)c2ccccc2)Nc2ccccc2OC)[nH]c1=O,-0.8,-18.8,-54.8,54.8*
COc1ccc(-n2c(Cc3cccn3C)nnc2SCC(=O)Nc2ccccc2)cc1,-52.7,x,-12.0,12.0
COc1ccc(C(=O)Nc2cccc(NC(C)=O)c2)cc1OC,x,50.0,x,x
O=C(Cn1c(=O)c(=O)n(Cc2ccccc2)c2ccc(Cl)cc21)NCC1CCCO1 (stereo unspecified),x,38.9,x,x
CCc1ccc(C2=NN(C(=O)OC)C(O)(C(F)(F)F)C2)cc1 (stereo unspecified),-3.3,-10.0,11.0,-11.0
CN(C/C(O)=C(\C#N)c1ccccc1)C1CCCCC1,-2.0,-16.7,126.1*,-126.1
C/C(=N\NC(=O)c1cccc(N/N=C(\C)c2ccco2)c1)c1ccco1,x,81.8*,x,x
O=C(COC(=O)C12CC3CC(CC(C3)C1)C2)Nc1ccc([N+](=O)[O-])cc1Cl,x,18.2,x,x
SMILES,IL1B cytotox,Insulin prom inh,IL1B NFkB pot,NFkB transloc inh
COc1cccc(C2CC(c3cccs3)=NN2S(C)(=O)=O)c1 (stereo unspecified),x,-57.1,x,x
CCOc1ccc(NC(=O)C(Cc2ccccc2)NC(=O)C2CCCCC2)cc1 (stereo unspecified),x,35.7,x,x
O=[N+]([O-])c1cc(Cl)cc(C2=NCCN2)c1,-9.1,78.6*,7.5,-7.5
COc1ccccc1N1CCN(C(=O)c2ccncc2)CC1,6.9,x,-3.5,3.5
Cc1cccnc1NC1CCCCC1,x,78.6*,x,x
O=[N+]([O-])c1ccc(CSc2nc3ccccc3o2)cc1,-55.8,x,12.4,-12.4
Cc1ccc(C(=O)Nn2c(O)c(C=C3N=c4ccccc4=N3)sc2=S)cc1,-38.3,0.0,3.0,-3.0
O=C(N/N=C/c1cccc(F)c1)c1c(O)c2c([nH]c1=O)CCCC2,x,-12.0,x,x
Cc1ccc(-c2nn3c(C)nnc3s2)cc1NC(=O)CSc1ccc(Cl)cc1,-13.6,19.5,63.3*,-63.3
Cc1c(C(=O)NCCCN2CCOCC2)oc2c1C1(CCC2)SCCS1,x,-23.8,x,x
COC(=O)CC(c1ccc(C(C)C)cc1)n1cccc1 (stereo unspecified),x,-6.7,x,x
Cc1ccc(-c2nnn(CCC(=O)N3CCCCC3C)n2)cc1 (stereo unspecified),29.1,71.4*,-7.0,7.0
COc1ccc(NC(C)=O)cc1C,x,71.4*,x,x
Cc1cc(C)cc(-n2nc(C)cc2N)c1,11.4,72.2*,4.6,-4.6
